Assay results as given in the supplement of paper PMC6411743.
± gives the standard deviation of the averaged measurements. Of roughly 6,200 targets only a part is listed; those with the largest changes were picked by preference.

Compound: Nc1ncnc2c1ncn2[C@@H]1O[C@H](COP(=O)(O)OP(=O)(O)NP(=O)(O)O)[C@@H](O)[C@H]1O [adenylyl imidodiphosphate]
Assay: NP40-soluble protein abundance relative to vehicle (solubility fold change) (ratio); higher = more soluble protein in presence of AMP-PNP
Outline: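 In three independent experiments, Jurkat crude lysate made by Dounce homogenisation was treated for 10 min at room temperature and then 3 min at 37 °C with eight concentrations ranging from 0.1 to 10 mM. It was then solubilised with 0.8% NP40 plus benzonase for 60 min at 4 °C and ultracentrifuged. The supernatant was TMT-labelled for LC-MS/MS, and each value is the fold change against the detergent-processed vehicle for the same replicate, using vsn-normalised intensities.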

Chain of UniProt Q9UKT5 (Q9UKT5 whole entry, one chain of several): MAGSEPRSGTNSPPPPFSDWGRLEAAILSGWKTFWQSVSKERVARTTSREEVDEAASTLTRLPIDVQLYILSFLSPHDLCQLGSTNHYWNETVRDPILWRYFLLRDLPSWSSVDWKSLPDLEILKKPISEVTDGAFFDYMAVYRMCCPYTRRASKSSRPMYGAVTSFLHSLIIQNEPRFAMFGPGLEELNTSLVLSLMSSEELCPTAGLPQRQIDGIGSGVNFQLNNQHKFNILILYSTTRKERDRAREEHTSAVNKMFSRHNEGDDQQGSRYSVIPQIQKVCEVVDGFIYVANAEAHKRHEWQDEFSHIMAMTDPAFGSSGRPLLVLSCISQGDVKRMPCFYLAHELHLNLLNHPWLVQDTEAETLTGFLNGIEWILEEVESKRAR
Chain of UniProt O15541 (O15541 whole entry): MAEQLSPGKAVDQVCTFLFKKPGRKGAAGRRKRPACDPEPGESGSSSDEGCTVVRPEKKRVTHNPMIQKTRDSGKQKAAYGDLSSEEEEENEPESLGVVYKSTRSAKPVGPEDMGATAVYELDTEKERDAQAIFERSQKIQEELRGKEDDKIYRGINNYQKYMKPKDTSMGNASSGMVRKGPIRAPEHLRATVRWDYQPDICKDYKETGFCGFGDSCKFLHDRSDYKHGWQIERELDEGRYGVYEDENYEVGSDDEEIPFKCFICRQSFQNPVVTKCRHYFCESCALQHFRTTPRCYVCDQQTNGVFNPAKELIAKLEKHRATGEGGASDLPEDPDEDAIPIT
Chain of UniProt Q13309 (Q13309 whole entry, one chain of several): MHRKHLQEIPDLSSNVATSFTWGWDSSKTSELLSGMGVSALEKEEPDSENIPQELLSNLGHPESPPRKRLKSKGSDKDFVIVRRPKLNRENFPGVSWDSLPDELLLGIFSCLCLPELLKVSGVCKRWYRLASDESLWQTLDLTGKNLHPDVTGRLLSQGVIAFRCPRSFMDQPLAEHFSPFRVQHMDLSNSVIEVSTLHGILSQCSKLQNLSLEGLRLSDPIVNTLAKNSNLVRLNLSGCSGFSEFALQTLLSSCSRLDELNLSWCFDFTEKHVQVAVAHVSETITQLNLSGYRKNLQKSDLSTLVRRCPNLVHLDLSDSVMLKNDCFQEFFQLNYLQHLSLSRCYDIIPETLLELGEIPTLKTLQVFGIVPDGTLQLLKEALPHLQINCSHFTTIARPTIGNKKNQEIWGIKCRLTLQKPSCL
Chain of UniProt Q8WUI4 (Q8WUI4 whole entry, one chain of several): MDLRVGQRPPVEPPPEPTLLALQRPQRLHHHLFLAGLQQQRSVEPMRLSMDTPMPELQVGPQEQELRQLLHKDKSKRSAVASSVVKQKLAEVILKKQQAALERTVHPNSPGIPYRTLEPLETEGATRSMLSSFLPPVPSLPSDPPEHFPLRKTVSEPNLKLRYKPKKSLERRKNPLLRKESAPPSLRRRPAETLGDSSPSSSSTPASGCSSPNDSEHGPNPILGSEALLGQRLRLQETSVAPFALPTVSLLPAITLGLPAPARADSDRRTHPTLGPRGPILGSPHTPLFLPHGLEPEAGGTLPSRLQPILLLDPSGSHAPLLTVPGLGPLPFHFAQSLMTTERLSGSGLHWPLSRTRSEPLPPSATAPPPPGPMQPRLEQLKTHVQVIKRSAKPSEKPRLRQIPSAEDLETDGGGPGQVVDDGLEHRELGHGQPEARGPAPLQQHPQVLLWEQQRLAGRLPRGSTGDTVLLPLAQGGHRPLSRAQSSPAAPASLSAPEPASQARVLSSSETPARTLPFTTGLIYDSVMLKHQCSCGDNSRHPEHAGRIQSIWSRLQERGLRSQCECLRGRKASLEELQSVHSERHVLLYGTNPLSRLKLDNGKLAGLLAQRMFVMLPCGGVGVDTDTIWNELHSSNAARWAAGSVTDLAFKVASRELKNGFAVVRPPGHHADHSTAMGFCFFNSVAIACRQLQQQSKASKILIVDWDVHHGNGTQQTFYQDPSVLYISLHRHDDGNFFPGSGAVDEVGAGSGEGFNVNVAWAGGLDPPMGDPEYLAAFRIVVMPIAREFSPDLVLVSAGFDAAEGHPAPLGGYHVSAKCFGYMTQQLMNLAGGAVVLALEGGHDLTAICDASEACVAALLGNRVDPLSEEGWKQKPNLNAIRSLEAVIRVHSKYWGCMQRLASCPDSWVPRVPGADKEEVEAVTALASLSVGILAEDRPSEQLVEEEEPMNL
Chain of UniProt P13798 (P13798 whole entry, one chain of several): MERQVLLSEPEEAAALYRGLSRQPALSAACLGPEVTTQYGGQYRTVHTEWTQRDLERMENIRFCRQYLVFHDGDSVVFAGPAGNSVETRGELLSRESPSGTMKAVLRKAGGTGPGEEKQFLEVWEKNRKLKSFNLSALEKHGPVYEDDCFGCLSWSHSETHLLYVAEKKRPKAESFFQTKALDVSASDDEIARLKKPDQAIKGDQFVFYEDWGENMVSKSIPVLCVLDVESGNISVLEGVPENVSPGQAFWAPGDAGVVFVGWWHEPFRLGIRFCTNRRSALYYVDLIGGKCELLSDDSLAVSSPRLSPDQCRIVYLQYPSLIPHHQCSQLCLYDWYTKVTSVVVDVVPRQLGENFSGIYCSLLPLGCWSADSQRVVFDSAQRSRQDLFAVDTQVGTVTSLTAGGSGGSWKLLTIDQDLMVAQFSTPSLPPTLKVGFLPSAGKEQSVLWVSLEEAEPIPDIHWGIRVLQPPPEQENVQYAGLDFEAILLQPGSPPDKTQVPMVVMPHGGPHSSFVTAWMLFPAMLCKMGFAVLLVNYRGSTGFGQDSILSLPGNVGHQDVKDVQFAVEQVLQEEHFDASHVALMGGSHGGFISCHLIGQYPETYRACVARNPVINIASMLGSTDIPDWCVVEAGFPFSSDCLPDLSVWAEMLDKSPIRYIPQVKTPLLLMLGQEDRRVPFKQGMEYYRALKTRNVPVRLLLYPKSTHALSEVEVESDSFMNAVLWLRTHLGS
Chain of UniProt O75155 (O75155 whole entry): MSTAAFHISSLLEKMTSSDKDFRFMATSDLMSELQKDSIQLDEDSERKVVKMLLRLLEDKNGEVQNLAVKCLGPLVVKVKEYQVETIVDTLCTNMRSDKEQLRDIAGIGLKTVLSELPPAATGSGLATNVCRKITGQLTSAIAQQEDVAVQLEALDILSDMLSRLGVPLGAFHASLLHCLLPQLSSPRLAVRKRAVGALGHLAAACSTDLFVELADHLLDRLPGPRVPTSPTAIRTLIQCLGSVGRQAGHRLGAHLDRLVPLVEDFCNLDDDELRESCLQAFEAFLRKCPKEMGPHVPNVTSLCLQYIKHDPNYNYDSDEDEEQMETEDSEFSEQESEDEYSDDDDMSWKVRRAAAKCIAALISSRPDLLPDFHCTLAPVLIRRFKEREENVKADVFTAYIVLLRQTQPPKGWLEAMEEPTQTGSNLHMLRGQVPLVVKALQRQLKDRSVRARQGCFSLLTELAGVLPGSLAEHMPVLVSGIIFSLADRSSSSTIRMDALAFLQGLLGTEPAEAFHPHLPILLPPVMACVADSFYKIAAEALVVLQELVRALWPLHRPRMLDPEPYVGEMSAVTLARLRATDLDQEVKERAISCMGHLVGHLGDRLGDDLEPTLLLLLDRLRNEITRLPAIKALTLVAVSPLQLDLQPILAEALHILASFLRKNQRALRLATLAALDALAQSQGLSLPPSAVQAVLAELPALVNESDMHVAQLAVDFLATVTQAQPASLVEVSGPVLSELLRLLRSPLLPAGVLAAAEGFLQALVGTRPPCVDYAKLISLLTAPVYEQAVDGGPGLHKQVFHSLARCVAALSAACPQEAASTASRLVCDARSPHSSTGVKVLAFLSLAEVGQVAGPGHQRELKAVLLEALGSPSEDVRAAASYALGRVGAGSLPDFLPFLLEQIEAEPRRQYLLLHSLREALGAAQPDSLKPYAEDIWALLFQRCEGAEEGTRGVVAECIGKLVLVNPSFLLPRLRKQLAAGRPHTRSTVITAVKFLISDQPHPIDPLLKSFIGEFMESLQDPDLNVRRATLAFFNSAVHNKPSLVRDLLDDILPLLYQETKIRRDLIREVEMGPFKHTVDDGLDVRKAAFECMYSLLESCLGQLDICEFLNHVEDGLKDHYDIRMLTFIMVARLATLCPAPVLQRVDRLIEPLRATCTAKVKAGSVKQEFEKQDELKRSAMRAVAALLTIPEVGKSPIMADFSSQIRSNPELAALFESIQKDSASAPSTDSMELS
Chain of UniProt O43670 (O43670 whole entry, one chain of several): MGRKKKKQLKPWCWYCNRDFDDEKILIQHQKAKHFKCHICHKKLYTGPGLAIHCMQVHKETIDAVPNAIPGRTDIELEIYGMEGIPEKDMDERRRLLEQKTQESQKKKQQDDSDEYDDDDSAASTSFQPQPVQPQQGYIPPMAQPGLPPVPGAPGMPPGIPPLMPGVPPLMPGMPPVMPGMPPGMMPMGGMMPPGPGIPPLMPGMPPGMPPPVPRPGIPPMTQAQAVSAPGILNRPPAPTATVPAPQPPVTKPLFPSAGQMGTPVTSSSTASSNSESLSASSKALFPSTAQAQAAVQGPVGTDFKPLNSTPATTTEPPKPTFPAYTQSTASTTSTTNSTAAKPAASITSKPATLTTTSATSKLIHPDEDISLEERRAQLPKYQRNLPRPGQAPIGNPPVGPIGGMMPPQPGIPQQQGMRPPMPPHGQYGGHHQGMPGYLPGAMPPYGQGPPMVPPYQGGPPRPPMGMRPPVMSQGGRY
Chain of UniProt Q96K21 (Q96K21 whole entry, one chain of several): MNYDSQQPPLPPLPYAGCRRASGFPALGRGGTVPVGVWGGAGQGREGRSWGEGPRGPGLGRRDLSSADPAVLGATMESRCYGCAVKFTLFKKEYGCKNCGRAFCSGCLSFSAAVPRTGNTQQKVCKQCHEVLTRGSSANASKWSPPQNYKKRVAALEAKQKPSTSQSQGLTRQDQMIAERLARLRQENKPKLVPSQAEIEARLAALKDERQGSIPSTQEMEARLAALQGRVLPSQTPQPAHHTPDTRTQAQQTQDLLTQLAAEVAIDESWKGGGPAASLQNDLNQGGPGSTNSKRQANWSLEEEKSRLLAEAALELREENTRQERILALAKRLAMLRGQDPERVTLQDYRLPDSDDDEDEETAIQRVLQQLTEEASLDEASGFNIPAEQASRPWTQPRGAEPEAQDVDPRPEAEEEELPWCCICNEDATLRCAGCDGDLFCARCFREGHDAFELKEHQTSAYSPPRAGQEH

Target	NP40-soluble protein abundance (concentration: 1mM)	NP40-soluble protein abundance (concentration: 2mM)	NP40-soluble protein abundance (concentration: 4mM)	NP40-soluble protein abundance (concentration: 6mM)	NP40-soluble protein abundance (concentration: 8mM)	NP40-soluble protein abundance (concentration: 10mM)
F8VX04|Q9H2H9 (UniProt Q9H2H9)	1.14 ± 0.1	1.36 ± 0.19	1.1 ± 0.051	1.06 ± 0.094	1.01 ± 0.087	1.13 ± 0.19
J3QRS9|O43670|O43670-2|O43670-4|X6R4W8 (UniProt O43670)	1.09 ± 0.073	1.09 ± 0.087	1.15 ± 0.074	1.25 ± 0.065	1.29 ± 0.062	1.34 ± 0.1
A0A0G2JNU3|A6H8Y1|A6H8Y1-6|A6H8Y1-7 (UniProt A6H8Y1)	1.05 ± 0.041	1.087 ± 0.0063	1.12 ± 0.056	1.17 ± 0.067	1.12 ± 0.07	1.22 ± 0.046
ZC3H11A (UniProt O75152)	0.86 ± 0.11	0.883 ± 0.1	0.853 ± 0.13	0.936 ± 0.094	0.933 ± 0.098	1.03 ± 0.098
K7ER90|O75821|K7EL60 (UniProt O75821)	1.02 ± 0.075	1.1 ± 0.077	1.11 ± 0.095	1.24 ± 0.045	1.27 ± 0.074	1.42 ± 0.14
A0A0A0MTL5|Q13309|Q13309-2 (UniProt Q13309)	0.986 ± 0.041	0.965 ± 0.037	0.976 ± 0.029	0.932 ± 0.053	0.923 ± 0.036	0.91 ± 0.014
D6RAJ6|Q9UKT5|Q9UKT5-2 (UniProt Q9UKT5)	1.01 ± 0.035	0.996 ± 0.032	0.986 ± 0.024	0.975 ± 0.026	0.983 ± 0.035	0.981 ± 0.045
F8VU90|Q9NYL4|Q9NYL4-2 (UniProt Q9NYL4)	1.01 ± 0.042	1.04 ± 0.043	1.07 ± 0.062	0.997 ± 0.031	0.999 ± 0.084	0.994 ± 0.12
UniProt O00567	1.08 ± 0.026	1.08 ± 0.024	1.16 ± 0.026	1.25 ± 0.056	1.37 ± 0.087	1.53 ± 0.12
K7EMM8|Q49A26|Q49A26-2|Q49A26-3|Q49A26-4 (UniProt Q49A26)	1.07 ± 0.062	1.14 ± 0.1	1.16 ± 0.14	1.25 ± 0.17	1.31 ± 0.2	1.47 ± 0.3
J3KPH8|Q8WUI4|Q8WUI4-3|Q8WUI4-4|Q8WUI4-5|Q8WUI4-6|Q8WUI4-7|Q8WUI4-8 (UniProt Q8WUI4)	0.979 ± 0.04	1 ± 0.027	1 ± 0.026	0.98 ± 0.024	0.998 ± 0.067	0.9557 ± 0.0038
E9PB61|Q86V81 (UniProt Q86V81)	0.969 ± 0.032	1.08 ± 0.042	1.09 ± 0.027	1.27 ± 0.081	1.41 ± 0.14	1.6 ± 0.28
H3BRF9|Q96K21|Q96K21-3 (UniProt Q96K21)	0.998 ± 0.015	1.03 ± 0.05	1.02 ± 0.049	0.979 ± 0.02	0.959 ± 0.028	0.997 ± 0.044
E9PLV1|Q9NQV6|Q9NQV6-1|Q9NQV6-2|Q9NQV6-4|Q9NQV6-5|Q9NQV6-6|Q9NQV6-7|E9PRS0 (UniProt Q9NQV6)	1 ± 0.012	0.963 ± 0.055	0.9952 ± 0.0059	0.989 ± 0.021	1 ± 0.034	0.98 ± 0.023
UniProt O43148|O43148-2	0.996 ± 0.013	1.01 ± 0.011	0.992 ± 0.017	0.992 ± 0.027	0.985 ± 0.029	1 ± 0.033
B5MCS2|Q8WTS6 (UniProt Q8WTS6)	0.93 ± 0.076	0.946 ± 0.039	0.946 ± 0.043	0.954 ± 0.032	0.957 ± 0.022	0.936 ± 0.042
J3KNN5|Q9UJV9 (UniProt Q9UJV9)	1.11 ± 0.029	1.1 ± 0.043	1.13 ± 0.073	1.12 ± 0.035	1.15 ± 0.053	1.22 ± 0.065
C9JIF9|P13798 (UniProt P13798)	0.953 ± 0.027	0.88 ± 0.061	0.915 ± 0.0095	0.903 ± 0.014	0.909 ± 0.022	0.871 ± 0.04
UniProt O15400|O15400-2	1.01 ± 0.059	1.04 ± 0.1	0.993 ± 0.06	0.992 ± 0.035	0.976 ± 0.039	0.957 ± 0.038
E9PBG7|E9PF82|Q13557|Q13557-10|Q13557-11|Q13557-12|Q13557-3|Q13557-4|Q13557-5|Q13557-6|Q13557-8|Q13557-9 (UniProt Q13557)	0.94 ± 0.026	0.989 ± 0.049	0.903 ± 0.017	0.89 ± 0.054	0.878 ± 0.022	0.88 ± 0.027
F8WCF9|G5E9E8|Q8N465|Q8N465-2|Q8N465-3 (UniProt Q8N465)	0.983 ± 0.03	1.01 ± 0.012	0.992 ± 0.01	1.04 ± 0.035	1.02 ± 0.032	1.03 ± 0.02
E9PDF6|O43795|O43795-2 (UniProt O43795)	2.06 ± 0.29	2.04 ± 0.2	2.31 ± 0.29	2.37 ± 0.28	2.45 ± 0.32	2.39 ± 0.27
RNF113A (UniProt O15541)	1.02 ± 0.038	1.04 ± 0.089	0.999 ± 0.029	0.979 ± 0.017	0.935 ± 0.012	0.973 ± 0.035
J3QTA2|Q99933|Q99933-3|Q99933-4 (UniProt Q99933)	1.01 ± 0.028	1.029 ± 0.0083	0.992 ± 0.012	0.99 ± 0.03	0.965 ± 0.038	0.993 ± 0.021
F5GXC5|H3BUJ1|Q8TB96 (UniProt Q8TB96)	1.01 ± 0.017	1.02 ± 0.054	1.01 ± 0.037	1.008 ± 0.0079	1.01 ± 0.024	0.996 ± 0.023
MYO1G (UniProt B0I1T2)	1.14 ± 0.074	1.12 ± 0.11	1.27 ± 0.22	1.34 ± 0.3	1.44 ± 0.43	1.47 ± 0.46
CAND2 (UniProt O75155)	0.973 ± 0.018	0.942 ± 0.027	0.986 ± 0.045	1 ± 0.066	1.01 ± 0.031	1.02 ± 0.023
A0A0A0MTG1|A0A0G2JIA5|A0A140T8Y0|A0A140TA35|A0A140TA36|A0A140TA40|A0A140TA45|Q5ST30|Q5ST30-4|A0A0G2JL52|B4E0K6|B7ZL25 (UniProt Q5ST30)	1 ± 0.017	0.992 ± 0.051	0.992 ± 0.02	0.98 ± 0.034	0.979 ± 0.022	0.969 ± 0.04
F6TLX2|Q9HC38-2 (UniProt Q9HC38)	1.01 ± 0.02	1.01 ± 0.014	0.981 ± 0.03	0.958 ± 0.035	0.938 ± 0.034	0.95 ± 0.047
E7EQY1|Q96C01 (UniProt Q96C01)	1.01 ± 0.036	1.11 ± 0.07	0.988 ± 0.082	0.991 ± 0.062	0.958 ± 0.062	0.968 ± 0.11
